Source: PubChem BioAssay (National Center for Advancing Translational Sciences (NCATS))
Hits are enriched below; roughly 2.8% of the tested compounds scored in any of these assays.
S2 tox = cell viability loss in ATXN counter-screen. 400,000 compounds, 0.49% hits. S2 cells (HEK-293 line with an ATXN2-luciferase reporter) viability, CellTiter-Fluor protease fluorescence, 24 h. Potency, µM (highest dose often 56.7 µM), hits mostly cytotoxic. AID 651635; also: nearly all actives have a fitted effect of over 40% in size
HTT cytoprotect = cytoprotection in Huntington HTT-Q103 PC12 cell model | PC12 HTT-Q103 induced, cytoprotection, ATP luminescence, 40 h | Potency, µM (top dose mostly 56.4 µM), for inactives: cytoprotection (ATP increase), usual class: activators | 230,000 compounds, 0.14% hits; also: % of control where 0% means no effect; nearly all actives have a fitted effect of over 45% in size
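Quantitative HTS on tebufenozide-induced (100 nM) PC12 cells expressing HTTQ103 exon 1–GFP; compounds tested as a concentration series; survival measured via cellular ATP.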
ATXN2 expr inh = reduces ATXN2 reporter expression in HEK-293 cells; Potency, µM (doses to about 57 µM), inactives show at the top dose activity change, negative = inhibition, actives largely listed as inhibitors; 360,000 compounds, 0.72% hits; AID 1745845; HEK-293 ATXN2-luciferase reporter, luminescence, 24 h; also: % is scaled to controls: 0 for no effect and ±100 for the full control effect; nearly all actives have a fitted effect of over 55% in size
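ATXN2-luciferase reporter cells (luciferase flanked by upstream and downstream ATXN2 gene portions) were treated 24 h at 37 °C with compounds at up to 57 uM. SteadyGlo luminescence gave expression; GF-AFC fluorescence gave viability.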
HttQ103 aggreg = reduces HttQ103-GFP aggregates in PC12 cells. Potency, µM (series often up to 46.1 µM), for the others: top-dose activity change, negative = inhibition, usual class: inhibitors. AID 1688. PC12 HttQ103-GFP aggregates, Acumen cytometry, 40 h. 220,000 compounds, 1.1% hits; also: % is scaled to controls: 0 for no effect and ±100 for the full control effect; nearly all actives have a fitted effect of over 60% in size
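Aggregate formation scored by laser-scanning cytometer (488 excitation, 500–530 emission) in lysed PC12 cells expressing Q103-GFP after 100 nM tebufenozide induction; library tested in dose series, with ATPLite reagent added in the multiplex.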
TGFb inhibitor = TGF-b pathway inhibition. HepG2 CAGA-GFP TGF-b/SMAD3 reporter, GFP fluorescence, 18 h; TGF-beta stimulated, 500 pg/mL final. Potency, µM (highest dose often 46.1 µM), for inactives: top-dose activity, negative = inhibition, usual class: inhibitors. 410,000 compounds, 1.2% hits; also: % is scaled to controls: 0 for no effect and ±100 for the full control effect; nearly all actives have a fitted effect of over 65% in size
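HEPG2 CAGA-GFP cells (1000/well, DMEM with 1% FBS) were pre-incubated 2 h at 37 degrees C, given compound by pin tool, then stimulated with TGF-beta at 500 pg/mL final for 18 h before per-cell GFP fluorescence imaging.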
HepG2 viability = counter-screen for TGF-b inhibitors: cytotoxicity in HepG2 cells | HepG2 CAGA-GFP viability, ATP luminescence, 18 h | Potency, µM (titrated, usually from 46.1 µM), without a hit: at the top dose activity change, negative = cytotoxicity, actives largely listed as cytotoxic | 410,000 compounds, 0.76% hits | AID 588856
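HepG2 CAGA-GFP cells (1000/well, DMEM with 1% FBS) received compound, then TGF-beta at 500 pg/mL final, and were incubated 18 hours at 37 degrees C. Viability was read by CellTiter-Glo luminescence. Media-only wells were set as complete cell-killing and DMSO as no toxicity.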
* marks the source's active call; other numbers are inactive results; i = inactive; ? = inconclusive; · = no result given; [ ] = remark or other dose. Calls follow the shape of the dose curve; as a rule, active = well fitted curve in the direction sought with a large enough effect; inconclusive = small, poorly fitted or top-dose-only effect, or another doubt; inactive = no such curve, though single readings can be large; an effect the other way counts as inactive or inconclusive. Potency is read from the fitted curve at half-maximal effect.

SMILES	S2 tox	HTT cytoprotect	ATXN2 expr inh	HttQ103 aggreg	TGFb inhibitor	HepG2 viability
COC[C@H](NC(=O)c1cnc(C)s1)C(=O)N[C@@H](COC)C(=O)N[C@@H](Cc1ccccc1)C(=O)[C@@]1(C)CO1	·	·	0.22µM*	·	·	·
COc1ccccc1C(=O)N[C@@H]1c2ccccc2C2(CCN(Cc3ccc(C)o3)CC2)[C@H]1O	i	·	·	·	·	·
C[C@@H]1[C@H](c2ccccc2)OCCS(=O)(=O)N1Cc1cccc(C(F)(F)F)c1	·	·	·	·	?	-31%
CCCC(=O)NC(c1cccs1)c1cc([N+](=O)[O-])c2cccnc2c1O (stereo unspecified)	?	8%[10 µM]	?	11µM*	-32%	-18%
COc1ccc(NC(=S)NC(NC(=O)c2ccc(Cl)cc2Cl)C(Cl)(Cl)Cl)c([N+](=O)[O-])c1 (stereo unspecified)	?	0%	?	?	11µM*	-43%
Cc1ccc(Nc2nc(N)nc(CCl)n2)c(C)c1	·	-22%[10 µM]	?	?	-8%	-43%
CCN1/C(=C/C(C)=C/c2sc3ccccc3[n+]2CC)Sc2ccccc21	5.6µM*	-186%	?	1.1µM*	4.5µM*	-91%
O=C1N/C(=N/N=C/c2ccccc2O)SC1Cc1ccc(F)cc1 (stereo unspecified)	?	-48%[10 µM]	8.9µM*	-11%[9.22 µM]	?	-29%
CCOC(=O)c1ccc(NC(=O)Cn2nc(SC)c(S(=O)(=O)c3ccc(Cl)cc3)c2N)cc1	?	·	?	·	5µM*	-34%
O=C(CCS(=O)(=O)c1ccc(Br)s1)Nc1cc(C(F)(F)F)cc(C(F)(F)F)c1	?	·	?	·	?	16µM*
O=C(O)c1ccc(NCc2cccnc2)cc1	i	1%	8%	-5%	1%	4µM*
CCC(O)CNC(=O)c1cnn(-c2nccc(-c3cc(C)sc3C)n2)c1C1CC1 (stereo unspecified)	i	·	·	·	·	·
CC(=O)c1cccc(NC(=O)C(C)OC(=O)c2ccc(S(C)(=O)=O)c([N+](=O)[O-])c2)c1 (stereo unspecified)	·	·	·	·	11µM*	14µM*
CCC[C@@H](CN[C@@H](CNC)[C@H](C)CC)NCC1CCC(C(C)(C)C)CC1 (stereo partly specified)	·	·	?	·	?	-119%
CC(=O)Nc1ccc(S(=O)(=O)N2CCCCC2c2cccnc2)cc1 (stereo unspecified)	i	22%	6%	12%	-7%	-11%
CCC(C)(C)c1ccc(OCCCC[n+]2cccc(C)c2)c(C(C)(C)CC)c1	?	-114%	?	?	10µM*	-196%
CCN1C(=O)C2C(C1=O)N1C(c3ccccc3)C3C(=O)N(CC)C(=O)C3N1C2c1ccccc1 (stereo unspecified)	i	0%	1%	5%	3%	-18%
COc1cccc(N2CCN(CC(=O)c3c[nH]c4ccc(OC)cc34)CC2C)c1 (stereo unspecified)	i	-18%[0.074 µM]	-13%	35µM*	-19%	-28%
CC1=NNC(=O)/C1=C\c1cn(-c2ccccc2)nc1-c1ccc(F)cc1	·	-218%	7.5µM*	?	4µM*	-84%
CCCN1CCC(=O)N(C(CSc2ccc(C)cc2)CC(C)C)CC1 (stereo unspecified)	·	·	·	·	?	-19%
C#CCOCCOCCOCCNc1nc(N2CCOCC2)nc(N2CCN(C(=O)CCCCCCCCCCNC(=O)[C@@H]([C@H](C)CC)n3cc(CCCCCN)nn3)CC2)n1	?	·	?	·	?	-39%
C=C(CC[C@]12OC(C(=O)O)C(O)(C(=O)O)C(C(=O)O)(O1)C(OC(=O)/C=C/[C@@H](C)C[C@@H](C)CC)C2O)[C@@H](OC(C)=O)[C@H](C)Cc1ccccc1 (stereo partly specified)	·	·	·	·	4%	8%
O=C(CSc1ccc(Cl)cc1)N1CCN(c2ccc(Cl)cc2[N+](=O)[O-])CC1	i	-46%	-4%	11µM*	?	-15%
O=S(=O)(c1ccccc1)N1CCN(c2nc(-c3ccc(F)cc3)nc3cc(Cl)ccc23)CC1	·	·	·	·	-3%	-8%
Cc1cc(=O)oc2cc(O[C@@H]3SC[C@@H](O)[C@H](O)[C@H]3O)ccc12	i	·	13%	·	·	·
